SMILES strings stand for the structures. Hit rate of the full screen: of about 200,000 compounds, about 15 (0.007%) were called active. Many of the other results were omitted from the sample, so actives are more common in it than they were. Unmarked numbers belong to inactive results. No stated cut-off is given here; in the data, active means displacement above about 50%; inactive means the rest.

Chain of E3 ubiquitin-protein ligase XIAP (Homo sapiens) (P98170 whole entry, looked up, the tested form may be a part): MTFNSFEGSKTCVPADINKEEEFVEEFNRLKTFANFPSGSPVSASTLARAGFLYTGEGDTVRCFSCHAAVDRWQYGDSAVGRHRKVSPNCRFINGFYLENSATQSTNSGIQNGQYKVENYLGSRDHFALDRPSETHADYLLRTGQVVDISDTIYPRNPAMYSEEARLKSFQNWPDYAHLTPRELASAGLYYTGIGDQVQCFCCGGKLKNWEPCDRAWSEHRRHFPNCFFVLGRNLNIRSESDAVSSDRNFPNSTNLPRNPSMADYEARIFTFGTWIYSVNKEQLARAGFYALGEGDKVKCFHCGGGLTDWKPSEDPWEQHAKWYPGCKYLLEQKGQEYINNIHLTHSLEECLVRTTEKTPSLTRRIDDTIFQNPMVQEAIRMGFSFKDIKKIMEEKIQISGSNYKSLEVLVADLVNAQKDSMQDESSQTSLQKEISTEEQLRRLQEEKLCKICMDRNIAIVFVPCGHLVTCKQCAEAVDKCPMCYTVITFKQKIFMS

This test has as its target E3 ubiquitin-protein ligase XIAP (Homo sapiens) (UniProt P98170). Nature of the test: XIAP antagonists, biochemical, IAP family, fluorescence polarization (AID 1018). The following applies: XIAP BIR domain, fluorescence polarization peptide displacement; at 20 µM; hits give high values.
As for `CCOC(=O)c1ccc(NC(=O)N2CCN(CCc3ccccc3)CC2)cc1`, the displacement is -8.1%.

Turning to `Cc1ccc(N=N/C(=C\O)C(=O)c2ccc(Cl)cc2)cc1`, the displacement is -7.5%.

As to `O=C(NC1CCCC1)C(c1ccncc1)N(Cc1ccco1)C(=O)c1ccc(-c2ccccc2)[nH]1` (stereo unspecified), the displacement is -0.5%.

Turning to `CCN(CC)CCNC(=O)/C(=C/c1cn(CC)c2ccccc12)NC(=O)c1cc(OC)c(OC)c(OC)c1`, the displacement was -5.1%.

Regarding `O=C1c2ccccc2-c2onc3ccc(NCCCn4ccnc4)c1c23`, the displacement is 70.1% (active).

Consider `COc1cc(C)c(Cl)c(C)c1S(=O)(=O)NC1CC(C)(C)NC(C)(C)C1`, for which the displacement was -4.7%.

`Cc1ccc(-n2c(-c3ccccc3)c[n+]3c2CCc2ccccc2-3)c(C)c1`: the displacement was -4.9%.

As for `CCNc1ccc2noc3c2c1C(=O)c1ccccc1-3`, the displacement was -8.9%.

As for `CCOc1ccccc1NC(=O)c1nc[nH]c1C(=O)Nc1ccccc1OCC`, the displacement was -4.1%.

Regarding `COc1ccc(CN2C(=O)c3cccnc3C2Nc2cc(Cl)ccc2OC)cc1` (stereo unspecified), the displacement was 63.8% (active).

For `CCOc1cccc2cc(C(=O)N3CCc4ccccc43)c(=O)oc12`, the displacement was -88.7%.

Take `Cc1sc(N)c(C#N)c1C`: the displacement was -1.2%.

With `COc1ccc(CN2C(=O)c3cccnc3C2Nc2cc(Cl)c(OC)cc2OC)cc1` (stereo unspecified), the displacement was 9.6%.

On to `Cc1cccc2cc(COC(=O)C(C)C)c(=O)[nH]c12`, for which the displacement is -4.3%.

For the compound `CN1CCN(CC(O)COC(c2ccccc2)c2ccccc2)CC1` (stereo unspecified), the displacement is -2.7%.

`CCc1ccc(C(=O)COC(=O)CNC(=O)c2ccc(N3C(=O)c4ccccc4C3=O)cc2)cc1`: the displacement was -2.7%.

In the case of `CC(/C=C1\SC(=S)N(NC(=O)c2ccccc2C)C1=O)=C\c1ccccc1`, the displacement is -1.8%.

As to `CCOC(=O)N1CCN(c2cc(NCCC(=O)O)c3c4c(onc24)-c2ccccc2C3=O)CC1`, the displacement is 67.3% (active).

Regarding `CCOC(=O)N1CCN(c2cc(NCCO)c([N+](=O)[O-])c3nonc23)CC1`, the displacement was -2.9%.

For `Cc1ccc(N/C(N)=N/c2nc(CSc3ccc(C)cc3)cc(=O)[nH]2)cc1`, the displacement was 1.1%.

Consider `CC(C)(C)n1nnnc1C(c1ccncc1)N(Cc1ccccc1)Cc1ccco1` (stereo unspecified), for which the displacement was -4.2%.

Take `COc1ccc(N(CC(=O)NCCSC2CCCCC2)S(C)(=O)=O)c(OC)c1`: the displacement is -4.6%.

As for `COc1ccc(/C(O)=C2/C(=O)C(=O)N(CCN(C)C)C2c2cccnc2)cc1OC` (stereo unspecified), the displacement is -8.8%.

With `Cc1ccc(NC(=O)COC(=O)c2ccc3c(c2)NC(=O)C2CCCN32)cc1` (stereo unspecified), the displacement was -1.5%.

For `Cc1ccc(C2NC(=O)NC3=C2CCc2ccccc23)cc1` (stereo unspecified), the displacement is -5.1%.

Regarding `CC1=C(C(=O)Nc2ccccc2)C(c2ccccc2[N+](=O)[O-])NC(=O)N1` (stereo unspecified), the displacement is -1.5%.

Consider `O=c1[nH]c2cc3c(cc2cc1CN(Cc1cccnc1)C(=S)NCc1ccco1)OCO3`, for which the displacement is -8.9%.

As for `O=C(CN1CCOCC1)N1CCN(S(=O)(=O)c2ccccc2)C1c1ccccc1` (stereo unspecified), the displacement is -3.4%.

In the case of `CC(C)Oc1cccc(C(=O)C2CCCN(Cc3ccc4nonc4c3)C2)c1` (stereo unspecified), the displacement was -5.9%.

For the compound `O=C(COc1ccccc1)Nc1ccncc1`, the displacement was -2.7%.

`O=C(O)[C@H](Cc1ccccc1)N1Cc2ccccc2C1=O`: the displacement was 2.3%.

Regarding `Cc1c(N)cccc1-n1cnnn1`, the displacement is -4%.

As to `O=C(CCCC(=O)OCC(Cl)=C(Cl)Cl)Nc1cccc(F)c1`, the displacement was -3.5%.

On to `COc1ccc(CN2C(=O)c3cccnc3C2Nc2ccc(OC)c(Cl)c2)cc1` (stereo unspecified), for which the displacement was -2%.

As for `COc1ccc(NC(=O)OCCN2CCN(Cc3ccccc3)CCC2=O)cc1`, the displacement is -8%.

Turning to `COc1ccccc1NCCC#N`, the displacement is -1.4%.

In the case of `COC(=O)c1cn(NC(=O)c2ccc3c(c2)OCO3)c(=O)c2ccccc12`, the displacement was -3.5%.

As for `Cc1ccc(NC(=O)c2cccc(Cl)c2)nc1`, the displacement was -1.6%.

With `CCC/C=N/NC(=O)c1ccc(F)cc1`, the displacement is -5.5%.

Turning to `Cc1cc(C)c(NC(=S)N(CCN(C)C)Cc2cccs2)c(C)c1`, the displacement is -10.6%.

Regarding `Cc1cccc(S(=O)(=O)NCC2CCCO2)c1` (stereo unspecified), the displacement was -6.3%.

Take `COc1cccc(-c2cc(C(=O)NCCCn3ccnc3)c3ccccc3n2)c1`: the displacement was -3%.

Consider `CC(C)Cn1c2c(c(O)c(C(=O)Nc3ccc(F)cc3)c1=O)CCCC2`, for which the displacement is 0.5%.

`CCOC(=O)c1ccc(NC(=S)NCCCN2CCCCC2)cc1`: the displacement was -4.4%.

Regarding `C=CC(=O)NCCCc1cc(C(C)(C)C)c(O)c(C(C)(C)C)c1`, the displacement was -6.9%.

On to `Cc1ccc(CNC(=O)Cn2cc(C(F)(F)F)ccc2=O)cc1`, for which the displacement is -2.9%.

As for `O=C(COC(=O)c1cccc(S(=O)(=O)N2CCc3ccccc32)c1)Nc1ccc(Cl)cn1`, the displacement is -4.3%.

For `CCOC(=O)C(=O)Nc1cc(Cl)ccc1C`, the displacement was -10.6%.

Consider `Cc1c(C(=O)C(=O)NCC2CCCO2)c2ccccc2n1C` (stereo unspecified), for which the displacement is -2.9%.

Regarding `COc1ccc(-c2nc(CC(=O)O)cs2)cc1OC`, the displacement is -0.6%.

On to `CCN1/C(=C/c2ccc3cc(C)ccc3[n+]2CC)Sc2ccccc21`, for which the displacement is -5.1%.

In the case of `CC1CN(CC(O)COC(c2ccccc2)c2ccccc2)CC(C)O1` (stereo unspecified), the displacement was -4.7%.

Regarding `COCCN1CCN(c2c3c(nc4cc(-c5cccc(F)c5)nn24)CCC3)CC1`, the displacement is -10.3%.

On to `COc1ccccc1CCc1nnc(CCC(=O)NCCCOc2cccnc2)o1`, for which the displacement is -4.3%.

On to `Cc1onc(-c2c(F)cccc2Cl)c1C(=O)N1CCc2ccccc2C1`, for which the displacement was -8.4%.

With `Cc1ccc2nc(C3CCCN(C(=S)Nc4ccccc4C)C3)[nH]c2c1` (stereo unspecified), the displacement is -10%.

Take `Cc1ccc(Cn2nnc3c(=O)[nH]c(C4CCN(S(=O)(=O)c5ccc(F)cc5)CC4)nc32)cc1`: the displacement was 63.3% (active).

In the case of `O=C1c2ccccc2-c2onc3ccc(NCc4ccco4)c1c23`, the displacement is 76.4%.

As to `N=C1C(c2ccccc2)=C(O)CN1c1ccccc1N1CCOCC1`, the displacement is -6.4%.

As to `Cc1cccc(-c2n[nH]c(=S)n2-c2ccccc2)c1[N+](=O)[O-]`, the displacement is -3.7%.

As to `CN(C)CCCOC(=O)COc1ccc(C(C)(C)C)cc1`, the displacement is -1.4%.

Regarding `CSc1nnc(-c2cccs2)n1-c1ccccc1`, the displacement is 0.8%.

Turning to `CC(C)(C)C1=C(C#N)C(c2ccncc2)C(C#N)=C(N)O1` (stereo unspecified), the displacement is -0.4%.

In the case of `Cc1cc(F)ccc1N1CCC(N2CCN(C(C)C)C(CCO)C2)CC1` (stereo unspecified), the displacement is -1.1%.

Take `O=C(COC(=O)CCc1nc2ccccc2s1)Nc1cccc(S(=O)(=O)N2CCOCC2)c1`: the displacement was -5.8%.

As for `CC(=O)COc1cc(C)cc2oc(=O)c(C)c(C)c12`, the displacement is 61.1% (active).

`CCOC(=O)C1(CC2CC2)CCN(Cc2ccc(O)c(Cl)c2)CC1`: the displacement is -4.8%.

For `Cn1nccc1C(=O)Nn1cnnc1`, the displacement was 1.6%.

`Cc1ccc(C)c(NC(=S)N(C)CCO)c1`: the displacement is -3.7%.

In the case of `CCC(/C=N/NC(=O)C(=O)N/N=C/C(CC)CC)CC`, the displacement was -0.2%.

For the compound `CC(=O)OCCNc1cc(N2CCN(C)CC2)c2noc3c2c1C(=O)c1ccccc1-3`, the displacement was -1.6%.

On to `Cc1ccc(NC(=O)c2ccc(-n3cncn3)c([N+](=O)[O-])c2)cc1`, for which the displacement is -3.6%.

For the compound `CC1CCCN(C(=O)c2ccc3c(=O)n(C4CCCC4)c(=S)[nH]c3c2)C1` (stereo unspecified), the displacement is -8.7%.

As for `Cc1cc(C(=O)NCc2ccc(C(=O)O)o2)c(C)o1`, the displacement was -8.1%.

Take `C=C(C)C1Cc2c(C)nn(-c3cccc4ccccc34)c2C1` (stereo unspecified): the displacement was -4.8%.

As for `O=C(O)/C=C\C(=O)NCc1cccnc1`, the displacement is -9.2%.

Consider `Cc1nc(NCc2ccc3c(c2)OCO3)c2nnn(Cc3ccccc3)c2n1`, for which the displacement was -8.1%.

As to `Cc1nn2cc(-c3ncc(C(F)(F)F)cc3Cl)cnc2c1Br`, the displacement is -5.1%.

In the case of `COc1ccc(NC(=O)CSc2nnc(NC(=O)c3ccccc3C(=O)O)s2)cc1`, the displacement was -4.3%.

Regarding `CCOc1cc(N2CCOCC2)c(OCC)cc1NC(=O)CSc1ncccn1`, the displacement is -8.5%.

Consider `S=c1[nH]nc(CN2CCCCC2)n1-c1ccc(Cl)cc1`, for which the displacement is -9.6%.

On to `O=c1c(Cc2ccc(F)cc2)c(O)ccn1CCc1ccccn1`, for which the displacement is -4.4%.

In the case of `O=C(O)CCCNc1cc(N2CCC3(CC2)OCCO3)c2noc3c2c1C(=O)c1ccccc1-3`, the displacement is 87.1% (active).

Turning to `COC(=O)c1c(Cl)c2n3ccccc3c(C)c(-c3ccccc3)c-2c1C(=O)OC`, the displacement is -0.6%.

Consider `COc1ccc(OC)c(NC(=O)C23CC4CC(C2)CC(n2cnc(Br)n2)(C4)C3)c1`, for which the displacement is -3.2%.

In the case of `CC(=C/c1ccc(C(C)C)cc1)/C=N/NC(=O)c1ccncc1`, the displacement was -6.3%.

In the case of `O=C(CN1CCc2ccccc2C1)Nc1ccc(F)cc1F`, the displacement was -0.5%.

For `CC(=O)Nc1cc(C)c(S(C)(=O)=O)c(C)c1`, the displacement was -8.9%.

For the compound `O=S(=O)(/C=C/c1ccccc1)N1CCN(c2ccccc2)CC1`, the displacement was -3.9%.

As to `CCN(CC)CCN(C(=O)c1c(F)cccc1F)c1nc2cc(C)cc(C)c2s1`, the displacement was -3.6%.

`CCOC(=O)CSC(=S)NC(=O)c1ccc(OC)cc1`: the displacement was -1.6%.

On to `O=C(CCCOc1ccccc1)Nc1ccc(S(=O)(=O)N2CCOCC2)cc1`, for which the displacement is -4.6%.

As to `O=C(Cn1cc(CCO)nn1)N1CCNCC1`, the displacement is -26.3%.

As for `CCCCCC(=O)N1CCN(CCN=CC2=C(O)CC(c3ccc(OC)c(OC)c3)CC2=O)CC1` (stereo unspecified), the displacement is -3.4%.

As for `O=C(c1ccc2c(=O)n(C3CCCC3)c(=S)[nH]c2c1)N1CCCCCC1`, the displacement was 68.1% (active).

Take `Cn1c(=O)[nH]c(=O)c2c1nc(N1CCCCC1)n2CCSc1nc2ccccc2o1`: the displacement is -3.9%.

Source of the values: PubChem BioAssay AID1018 (Sanford-Burnham Center for Chemical Genomics, 2008).
